Potency and outcome data for 28 compounds are collected here from PubChem BioAssay (NCATS).

The structures appear in SMILES notation. Several values for one entry are separate records, joined by “and”; a condition that tells them apart may be missing. Equal entries are not always repeated. Inconclusive results are not listed. Activity calls are given as the source filed them. Unless noted, the call rests on the fitted dose curve; in most records, active means well fitted curve in the direction sought with a large enough effect; inconclusive means small, poorly fitted or top-dose-only effect, or another doubt; inactive means no such curve, though single readings can be large; an effect the other way counts as inactive or inconclusive.

Experiment [1] addresses Voltage-gated inwardly rectifying potassium channel KCNH2 (Homo sapiens) (UniProt Q12809). The experiment in a line: qHTS Assay for Small Molecule Inhibitors of the Human hERG Channel Activity (AID 588834).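 Further: lower thallium flux fluorescence means stronger hERG block; nearly all actives have a fitted effect of over 50% in size.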 Further: potency means the concentration at half of the fitted maximal effect. The essentials: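 Cells were infected with hERG-BacMam virus for 4 hrs at room temperature, grown overnight, then seeded at 2000/well. After dye loading and roughly 10 min compound treatment, thallium influx was triggered and fluorescence recorded.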
In general terms: In qHTS, concentration-response curves come from the screen itself.

Experiment [2] addresses Luciferin 4-monooxygenase (Photinus pyralis) (UniProt P08659). The experiment in a line: Biochemical firefly luciferase enzyme assay for NPC (AID 624030). Further: nearly all actives have a fitted effect of over 70% in size. Further: potency means the concentration at half of the fitted maximal effect. In outline:
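Direct inhibition of firefly luciferase enzyme (10 nM final, 50 mM Tris Acetate) assessed by luminescence within 5 minutes. Percent activity scaled between DMSO and PTC124 positive control, with concentration-effect curves classified by fit quality and response.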

Experiment [3] can be described thus: S16 Schwann cell viability assay (CellTiter-Glo assay) (AID 624031).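 Further: native untransfected S16 rat Schwann cells; series mostly up to about 58 µM; nearly all actives have a fitted effect of over 70% in size.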 In outline:
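Following overnight culture in 10% FBS DMEM, parental S16 rat Schwann cells are dosed for 24 h at 37 °C. Viability is read as CellTiter-Glo luminescence and expressed as % activity relative to DMSO (0%) and no-cell wells.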
For orientation: ATP-based viability assays read luminescence as a measure of living cells.

The target in experiment [4] is Glutaminase kidney isoform, mitochondrial (Homo sapiens) (UniProt O94925). Description: qHTS for Inhibitors of Glutaminase (GLS): LOPAC Validation (AID 624146).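 Further: glutamate product detected by oxidase and peroxidase coupled Amplex red fluorescence gain; series mostly up to about 46 µM; nearly all actives have a fitted effect of over 60% in size.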 The essentials:
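hKGA; 45 mM KH2PO4 pH 8.2 + 0.02% Tween-20; cpd via pin tool; 1 mM Gln soln; GluOx/HRP/Amplex Red; RT 30 min; fluor. t0 & final.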

A short description of experiment [5]: qHTS of Trypanosoma Brucei Inhibitors: LOPAC Validation (AID 624147). In outline: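 Glycolytic pyruvate kinase of T. brucei was incubated with substrate, test compound and 130 uM ADP for 45 minutes at room temperature. Luminescent Kinase-Glo Plus signal was measured after 10 minutes.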
Experiment [6] has as its target Glucagon-like peptide 1 receptor (Homo sapiens) (UniProt P43220). The experiment in a line: qHTS of GLP-1 Receptor Agonists: LOPAC Validation (AID 624148).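 Further: luminescence from a luciferase reporter switched on by cAMP; higher luminescence signal means agonism.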 The essentials: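 Agonism scored as increased luciferase luminescence driven by cAMP in HEK293 clones carrying GLP-1R. Cells settled 12 hours, received compound for 4-6 hr at 37 deg C, 5% CO2, and were read after 12 min detection reagent at RT.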

Experiment [7] can be described thus: S16 Schwann cell PMP22 intronic element firefly luciferase assay (AID 624032). Further: series mostly up to about 58 µM; nearly all actives have a fitted effect of over 30% in size. The essentials:
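Luciferase reporter of PMP22 intronic-element expression in stably transfected S16 rat Schwann cells, read by ONE-Glo luminescence after 24 h compound exposure at 37 C. Activity scaled between DMSO (0%) and positive-control PTC124; concentration-effect curves quality-classified.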

Experiment [8] can be described thus: S16 Schwann cell PMP22 intronic element beta-lactamase assay (AID 624044; calls by dose curve; further: nearly all actives have a fitted effect of over 15% in size). The essentials: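 Beta-lactamase reporter under a PMP22 intronic regulatory element in stable S16 rat Schwann cells; 24 h compound exposure. 460 nm blue signal normalized between DMSO (0%) and potassium clavulanate, with 535 nm FRET tracking viability; curves classed by r2 and response.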

Sequence of Glutaminase kidney isoform, mitochondrial (Homo sapiens) (O94925 whole entry, looked up, canonical isoform): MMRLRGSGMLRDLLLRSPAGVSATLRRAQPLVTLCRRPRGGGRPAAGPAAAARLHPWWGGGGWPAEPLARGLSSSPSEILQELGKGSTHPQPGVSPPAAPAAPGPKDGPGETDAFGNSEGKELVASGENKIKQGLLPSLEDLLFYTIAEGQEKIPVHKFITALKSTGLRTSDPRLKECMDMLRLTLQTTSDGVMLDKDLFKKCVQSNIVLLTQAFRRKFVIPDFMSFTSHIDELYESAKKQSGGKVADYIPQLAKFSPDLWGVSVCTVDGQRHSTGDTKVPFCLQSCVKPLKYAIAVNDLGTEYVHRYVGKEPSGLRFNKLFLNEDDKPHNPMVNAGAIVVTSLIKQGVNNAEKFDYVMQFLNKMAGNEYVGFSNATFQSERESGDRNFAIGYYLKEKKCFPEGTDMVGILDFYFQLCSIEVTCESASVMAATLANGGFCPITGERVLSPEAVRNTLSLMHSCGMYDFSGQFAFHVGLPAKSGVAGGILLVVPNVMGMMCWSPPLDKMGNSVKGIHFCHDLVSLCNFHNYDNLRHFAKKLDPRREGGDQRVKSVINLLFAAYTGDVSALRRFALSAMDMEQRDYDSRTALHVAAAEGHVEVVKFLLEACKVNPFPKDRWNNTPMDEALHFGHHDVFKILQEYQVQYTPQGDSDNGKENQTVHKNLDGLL
Sequence of Glucagon-like peptide 1 receptor (Homo sapiens) (P43220 whole entry, looked up): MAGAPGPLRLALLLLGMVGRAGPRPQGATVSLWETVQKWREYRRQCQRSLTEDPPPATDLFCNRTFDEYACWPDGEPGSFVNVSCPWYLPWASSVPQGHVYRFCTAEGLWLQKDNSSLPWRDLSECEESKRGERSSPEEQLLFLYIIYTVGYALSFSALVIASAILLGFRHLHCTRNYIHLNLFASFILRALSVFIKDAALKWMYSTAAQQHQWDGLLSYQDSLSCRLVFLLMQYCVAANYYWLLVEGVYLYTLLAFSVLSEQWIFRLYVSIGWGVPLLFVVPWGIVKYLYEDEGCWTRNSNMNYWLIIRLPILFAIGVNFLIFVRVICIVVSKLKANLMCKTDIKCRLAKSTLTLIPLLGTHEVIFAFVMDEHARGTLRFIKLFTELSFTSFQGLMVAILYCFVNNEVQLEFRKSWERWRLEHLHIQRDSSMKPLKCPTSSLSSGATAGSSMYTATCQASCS
Sequence of Voltage-gated inwardly rectifying potassium channel KCNH2 (Homo sapiens) (Q12809 whole entry, looked up): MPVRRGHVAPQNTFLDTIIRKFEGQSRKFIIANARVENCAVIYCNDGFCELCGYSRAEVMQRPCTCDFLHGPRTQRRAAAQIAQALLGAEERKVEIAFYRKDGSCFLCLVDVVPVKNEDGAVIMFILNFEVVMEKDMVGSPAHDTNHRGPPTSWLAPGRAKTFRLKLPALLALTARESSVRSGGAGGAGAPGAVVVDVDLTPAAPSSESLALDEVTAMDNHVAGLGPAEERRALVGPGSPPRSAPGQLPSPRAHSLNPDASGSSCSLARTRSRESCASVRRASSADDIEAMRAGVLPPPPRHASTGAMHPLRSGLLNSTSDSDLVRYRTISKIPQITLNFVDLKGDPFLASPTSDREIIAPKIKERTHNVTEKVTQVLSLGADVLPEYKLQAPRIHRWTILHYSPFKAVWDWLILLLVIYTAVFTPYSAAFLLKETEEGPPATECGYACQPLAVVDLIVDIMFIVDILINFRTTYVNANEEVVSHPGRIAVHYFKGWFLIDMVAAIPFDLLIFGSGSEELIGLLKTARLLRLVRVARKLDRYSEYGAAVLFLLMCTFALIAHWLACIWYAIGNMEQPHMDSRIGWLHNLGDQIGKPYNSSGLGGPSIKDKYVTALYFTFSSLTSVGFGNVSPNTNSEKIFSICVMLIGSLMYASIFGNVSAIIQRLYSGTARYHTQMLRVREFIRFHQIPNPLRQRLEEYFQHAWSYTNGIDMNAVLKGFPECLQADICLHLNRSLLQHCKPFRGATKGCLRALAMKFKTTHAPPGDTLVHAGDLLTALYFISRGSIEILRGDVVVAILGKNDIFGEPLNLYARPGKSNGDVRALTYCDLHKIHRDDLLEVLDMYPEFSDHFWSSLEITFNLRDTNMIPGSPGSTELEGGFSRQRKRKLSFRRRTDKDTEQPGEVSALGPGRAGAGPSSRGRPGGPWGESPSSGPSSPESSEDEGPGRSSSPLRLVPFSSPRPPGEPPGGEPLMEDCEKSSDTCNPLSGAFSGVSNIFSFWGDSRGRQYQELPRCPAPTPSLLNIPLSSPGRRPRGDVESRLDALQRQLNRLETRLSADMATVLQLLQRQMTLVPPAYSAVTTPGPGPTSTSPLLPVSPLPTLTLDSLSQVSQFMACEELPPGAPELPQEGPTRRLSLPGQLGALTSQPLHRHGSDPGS
Sequence of Luciferin 4-monooxygenase (Photinus pyralis) (P08659 whole entry, looked up): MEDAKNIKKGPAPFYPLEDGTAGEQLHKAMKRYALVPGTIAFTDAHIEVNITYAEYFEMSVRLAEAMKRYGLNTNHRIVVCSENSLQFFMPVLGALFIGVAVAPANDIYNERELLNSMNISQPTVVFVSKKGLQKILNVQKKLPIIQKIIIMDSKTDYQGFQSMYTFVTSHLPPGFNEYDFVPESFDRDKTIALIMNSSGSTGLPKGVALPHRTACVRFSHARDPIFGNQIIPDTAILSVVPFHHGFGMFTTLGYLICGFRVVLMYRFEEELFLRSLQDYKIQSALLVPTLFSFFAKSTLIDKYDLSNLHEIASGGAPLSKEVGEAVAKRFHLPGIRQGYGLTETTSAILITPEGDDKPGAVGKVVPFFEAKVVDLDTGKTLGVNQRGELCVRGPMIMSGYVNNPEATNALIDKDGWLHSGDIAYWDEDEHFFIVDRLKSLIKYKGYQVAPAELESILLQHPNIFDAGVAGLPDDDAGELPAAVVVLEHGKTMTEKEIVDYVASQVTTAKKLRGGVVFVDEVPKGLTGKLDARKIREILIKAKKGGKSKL

With `O=C1CCc2cc(OCCCCc3nnnn3C3CCCCC3)ccc2N1`, the Potency entry in experiment [1], in experiment [2] and in experiment [3] was “inactive” in each case. Moreover, the outcome in experiment [4], in experiment [5] and in experiment [6] was inactive.
On to `NNCCc1ccccc1`, for which the Potency entry in experiment [1], in experiment [3] and in experiment [7] was “inactive” each time. For the same compound, the call in experiment [5] and in experiment [6] was inactive.
Consider `Nc1ncnc2nc(-c3ccc(N4CCOCC4)nc3)cc(-c3cccc(Br)c3)c12`, for which the compound was called inactive in experiment [4] and in experiment [5].
Regarding `CCOC(=O)N1CCC(=C2c3ccc(Cl)cc3CCc3cccnc32)CC1`, the Potency result in experiment [2] and in experiment [3] was “inactive” each time. Besides, the call in experiment [8], in experiment [5] and in experiment [6] was inactive.
Turning to `O=C(O)COCCN1CCN(C(c2ccccc2)c2ccc(Cl)cc2)CC1` (stereo not drawn), the compound was classed as inactive in experiment [4], in experiment [5] and in experiment [6].
Regarding `CCOC(=O)C1=C[C@@]2(CC)CCCN3CCc4c(n1c1ccccc41)[C@H]32`, the Potency result in experiment [2] is “inactive”.
As for `CC(C)C[C@H](NC(=O)[C@@H](O)[C@H](N)Cc1ccccc1)C(=O)O`, the Potency entry in experiment [2], in experiment [3] and in experiment [7] was “inactive” in each case. Moreover, the compound was classed as inactive in experiment [8], in experiment [4], in experiment [5] and in experiment [6].
`CCCc1nn(C)c2c(=O)[nH]c(-c3cc(S(=O)(=O)N4CCN(C)CC4)ccc3OCC)nc12`: the Potency result in experiment [2] and in experiment [3] was “inactive” in each case. In addition, the compound was classed as inactive in experiment [8].
In the case of `Cc1cnc(NC(=O)C2=C(O)c3ccccc3S(=O)(=O)N2C)s1`, the Potency entry in experiment [1] and in experiment [2] was “inactive” in each case. In addition, the outcome in experiment [4] and in experiment [5] was inactive.
With `C#Cc1cccc(Nc2ncnc3cc(OCCOC)c(OCCOC)cc23)c1`, the Potency entry in experiment [1], in experiment [2] and in experiment [7] was “inactive” each time. In experiment [8], the compound was classed as inactive.
Regarding `Cc1cccc(-c2[nH]c(C(C)(C)C)nc2-c2ccc3nccnc3c2)n1`, the result in experiment [4], in experiment [5] and in experiment [6] was inactive.
As to `Cn1cnc2c(F)c(Nc3ccc(Br)cc3Cl)c(C(=O)NOCCO)cc21`, the Potency result in experiment [2] is “inactive”.
Consider `OC(CCN1CCCCC1)(c1ccccc1)C1CC2C=CC1C2` (stereo not drawn), for which the Potency result in experiment [2] is “inactive”. In addition, the outcome in experiment [4], in experiment [5] and in experiment [6] was inactive.
For `Cc1oncc1C(=O)Nc1ccc(C(F)(F)F)cc1`, the Potency entry in experiment [1], in experiment [3] and in experiment [7] was “inactive” each time. Further, the compound was classed as inactive in experiment [4], in experiment [5] and in experiment [6].
With `Cc1[nH]c(=O)c(C#N)cc1-c1ccc2nccn2c1`, the Potency entry in experiment [1], in experiment [2] and in experiment [3] was “inactive” each time. In addition, the call in experiment [5] and in experiment [6] was inactive.
As to `OC(CN1CCC(Cc2ccc(F)cc2)CC1)c1ccc(Cl)cc1` (stereo not drawn), in experiment [1], the Potency was 17.8 nM (active). Also, the Potency entry in experiment [2] and in experiment [7] was “inactive” throughout. In addition, the compound was classed as inactive in experiment [4], in experiment [5] and in experiment [6].
Consider `NCCCC(N)(C(=O)O)C(F)F` (stereo not drawn), for which the Potency entry in experiment [2], in experiment [3] and in experiment [7] was “inactive” each time. The compound was classed as inactive in experiment [8], in experiment [4], in experiment [5] and in experiment [6].
`O=C(NOC[C@H](O)CO)c1ccc(F)c(F)c1Nc1ccc(I)cc1F`: the Potency result in experiment [2] was “inactive”.
On the same count and under the same terms, the figure for `CNC(=O)c1ccccc1Sc1ccc2c(/C=C/c3ccccn3)n[nH]c2c1` is 510 nM (active).
Take `CCn1cc(C(=O)O)c(=O)c2cc(F)c(N3CCNC(C)C3)c(F)c21` (stereo not drawn): the compound was classed as inactive in experiment [4], in experiment [5] and in experiment [6].
In the case of `CCOC(=O)C1=C[C@]2(CC)CCCN3CCc4c(n1c1ccccc41)[C@@H]32`, in experiment [1], the Potency is 141 nM (active) and 31.6 nM (active). For the same compound, the Potency result in experiment [2] and in experiment [7] was “inactive” each time. The call in experiment [8], in experiment [4], in experiment [5] and in experiment [6] was inactive.
Consider `Cc1ccc(N(CC2=NCCN2)c2cccc(O)c2)cc1`, for which the Potency result in experiment [2], in experiment [3] and in experiment [7] was “inactive” each time. The call in experiment [8], in experiment [5] and in experiment [6] was inactive.
Turning to `C1COC(NC(C2CC2)C2CC2)=N1`, the Potency entry in experiment [1] and in experiment [2] was “inactive” each time. Besides, the result in experiment [4], in experiment [5] and in experiment [6] was inactive.
In the case of `CCC(C)N(C)C(=O)c1cc2ccccc2c(-c2ccccc2Cl)n1` (stereo not drawn), the Potency entry in experiment [1] is “inactive”. The compound was classed as inactive in experiment [4], in experiment [5] and in experiment [6].
Regarding `CCc1ccc(CCOc2ccc(CC3SC(=O)NC3=O)cc2)nc1` (stereo not drawn), the Potency entry in experiment [1], in experiment [3] and in experiment [7] was “inactive” throughout. Further, in experiment [8], the compound was classed as inactive.
As for `O=c1n(CCCN2CCN(c3cccc(Cl)c3)CC2)nc2ccccn12`, the Potency entry in experiment [2], in experiment [3] and in experiment [7] was “inactive” throughout. For the same compound, the result in experiment [4], in experiment [5] and in experiment [6] was inactive.
In the case of `O=C(Nc1nc2ccccc2n1CCN1CCOCC1)c1cccc([N+](=O)[O-])c1`, the outcome in experiment [4], in experiment [5] and in experiment [6] was inactive.
Turning to `Cc1cc2c(C(C)C)c(O)c(O)c(C=O)c2c(O)c1-c1c(C)cc2c(C(C)C)c(O)c(O)c(C=O)c2c1O`, the Potency result in experiment [1] and in experiment [7] was “inactive” throughout. The compound was classed as inactive in experiment [8], in experiment [4], in experiment [5] and in experiment [6].
